Measurements from PubChem BioAssay (EPA / NIEHS).
Active and inactive are the calls of the source. The calls were made as follows: active = hit-call score of the fitted dose curve at least 0.9, where 1 is the maximum; inactive = score below 0.9.

Legend:
[1] = APR_HepG2_CellLoss_72hr: Apredica 72-hour HepG2 Assay for Cell Loss (AID 2282915); details: high-content imaging
Outline: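 HepG2 cells exposed 72 h to compound at 0.39–200 uM (10 concentrations, duplicate) in 0.5% DMSO. Fixed with 3.7% formaldehyde and Hoechst 33342-stained. Imaged at 20x; nuclear count gives cell number, fitted bidirectionally versus DMSO.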

[2] = APR_HepG2_P-H2AX_72hr: Apredica 72-hour HepG2 Assay for H2AX Phosphorylation (AID 2282916); details: imaging, actives raise or lower the signal;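 also: phospho-histone H2A.x immunostain intensity per cell marking DNA damage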
Outline: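 Human hepatoma HepG2 cells are dosed across ten concentrations (0.39 to 200 uM, 0.5% v/v DMSO) and incubated 72 hr. Phospho-histone H2A.x is then detected by antibody staining alongside c-Jun and Hoechst, and quantified by automated fluorescence imaging.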

[3] = APR_HepG2_MitoMembPot_72hr: Apredica 72-hour HepG2 Assay for Mitochondrial Membrane Potential (AID 2282917); details: imaging, actives raise or lower the signal
Outline: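 HepG2 cells dosed 72 hr with compound at 0.39–200 uM in duplicate, 0.5% v/v DMSO final. Mitochondria stained with 250 nM MitoTracker Red CMXRos for 30 min before formaldehyde fixation, imaged by high-content fluorescence; bidirectional fit versus DMSO.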

[4] = APR_HepG2_MitoticArrest_72hr: Apredica 72-hour HepG2 Assay for Mitotic Arrest (AID 2282918); details: high-content imaging, actives raise or lower the signal
Outline: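 HepG2 cells treated 72 h at 0.39–200 uM, 0.5% DMSO final; formaldehyde-fixed, stained with Hoechst 33342 and phospho-histone H3 antibody, imaged by high-content fluorescence; bidirectional fit versus DMSO.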

[5] = APR_HepG2_MicrotubuleCSK_72hr: Apredica 72-hour HepG2 Assay for Microtubule CSK Stabilty (AID 2282919); details: HepG2 microtubule cytoskeleton, high-content imaging, actives raise or lower the signal
Outline: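 HepG2, 72 hr cmpd exposure, 0.39–200 uM (10 pts, duplicate), 0.5% DMSO. 3.7% formaldehyde fix, 0.5% Triton perm, anti-alpha-tubulin/Cy5 plus Hoechst. HCS fluorescence intensity; bidirectional fit vs DMSO baseline; taxol as positive control.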

[6] = APR_HepG2_P-H2AX_24hr: Apredica 24-hour HepG2 Assay for H2AX Phosphorylation (AID 2282920); details: high-content imaging, actives raise or lower the signal
Outline: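 HepG2 cells dosed 24 h at 0.39–200 uM (10 points, duplicate, 0.5% DMSO final). Formaldehyde-fixed and permeabilized, then immunostained for phospho-H2A.x with Hoechst. Fluorescence quantified by high-content imaging, fitted bidirectionally versus DMSO.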

[7] = APR_HepG2_StressKinase_72hr: Apredica 72-hour HepG2 Assay for Stress Kinase (AID 2282921); details: HepG2 stress kinase (phospho-c-Jun) imaging, actives raise or lower the signal
Outline: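 After a 72 h compound treatment spanning 0.39 to 200 uM, formaldehyde-fixed cells are labelled for phosphorylated c-Jun and nuclei, imaged by automated fluorescence microscopy, and activity is fitted in both directions relative to DMSO controls.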

[8] = APR_HepG2_StressKinase_24hr: Apredica 24-hour HepG2 Assay for Stress Kinase (AID 2282922); details: HepG2 stress kinase (phospho-c-Jun) imaging, actives raise or lower the signal
Outline: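 Read-out: phospho-c-Jun immunofluorescence (Cy3 secondary) quantified by high-content imaging at 20x, nuclei defined by Hoechst 33342. Human HepG2 liver cells dosed 24 hr, 0.39–200 uM, DMSO 0.5% v/v; gain or loss of signal fitted relative to DMSO.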

[9] = APR_HepG2_p53Act_72hr: Apredica 72-hour HepG2 Assay for p53 Activation (AID 2282923); details: high-content imaging, actives raise or lower the signal;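 also: average cellular p53 protein immunofluorescence intensity in HepG2 cells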
Outline: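 Imaging-based endpoint: after 72 hr compound exposure (up to 200 uM, 0.5% DMSO), fixed and permeabilized monolayers were labelled with anti-p53 antibody and imaged; signal change in either direction was fitted relative to DMSO controls.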

[10] = APR_HepG2_NuclearSize_72hr: Apredica 72-hour HepG2 Assay for Nuclear Size (AID 2282925); details: high-content imaging, actives raise or lower the signal
Outline: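 Read-out: nuclear diameter from Hoechst 33342 images (ArrayScan, 20x, six fields/well), via cell-cycle image analysis. HepG2 were dosed 0.39–200 uM for 72 hr in 0.5% DMSO. Bidirectional fit relative to DMSO.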

[11] = ATG_CRE_CIS: Attagene CIS-FACTORIAL HepG2 Assay for human cAMP Responsive Element (CRE) binding protein 3 (AID 2282926); details: HepG2 CRE cis-reporter, Attagene multiplexed mRNA; actives raise or lower the signal
Outline: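 Induced reporter mRNA from a CRE cis element, measured in HepG2 among many multiplexed units at 24 h. Detection used RT-PCR plus capillary electrophoresis of fluorescent fragments; DMSO served as negative control.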

[12] = target: CCAAT/enhancer-binding protein beta (Homo sapiens) (UniProt P17676); test: ATG_C_EBP_CIS: Attagene CIS-FACTORIAL HepG2 Assay for human CCAAT/Enhancer Binding Protein (C/EBP) beta (AID 2282927); details: HepG2 Attagene cis-factorial transcription factor reporter; actives raise or lower the signal
Outline: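 HepG2 transiently transfected with multiplexed reporter units under cis-regulatory promoters reporting endogenous C/EBPb activity. After 24 h exposure, reporter mRNA assayed by RT-PCR, fluorescent labelling, HpaI digestion and capillary electrophoresis; bidirectional fitting versus DMSO.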

[13] = ATG_CMV_CIS: Attagene CIS-FACTORIAL HepG2 Assay for human CMV (Internal Marker) (AID 2282928); details: HepG2 CMV promoter reporter, transcription factor profiling; actives raise or lower the signal;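 also: endpoint acts as a background internal control marker rather than a target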
Outline: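 Reporter transcripts from transfected HepG2 cells are isolated after 24 h of chemical dosing, reverse-transcribed and amplified. Fragments labeled with 6-FAM are cut with HpaI and quantified by capillary electrophoresis; DMSO defines baseline.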

[14] = ATG_DR4_LXR_CIS: Attagene CIS-FACTORIAL HepG2 Assay for human Liver X Receptor (LXR), DR4 submotif (AID 2282929); details: HepG2 Attagene DR4 cis-reporter, mRNA transcription; actives raise or lower the signal
Outline: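 Endogenous factor activity at a DR4 cis-element is read as reporter mRNA in transiently transfected HepG2 cells. Exposure lasts 24 h; transcripts are amplified, fluorescently labelled and sized by capillary electrophoresis, with DMSO as baseline.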

[15] = target: Aryl hydrocarbon receptor (Homo sapiens) (UniProt P35869); test: ATG_Ahr_CIS: Attagene CIS-FACTORIAL HepG2 Assay for human Aryl Hydrocarbon Receptor (Ahr) (AID 2282930); details: HepG2 AhR cis-factorial reporter transcription; actives raise or lower the signal
Outline: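 HepG2 cells transiently transfected with cis-element-driven multiplexed reporter units; endogenous AhR activity read as reporter mRNA 24 h after dosing, via RT-PCR, 6-FAM labelling, HpaI digestion and capillary electrophoresis. Bidirectional fit relative to DMSO.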

[16] = ATG_AP_1_CIS: Attagene CIS-FACTORIAL HepG2 Assay for human Activator Protein 1 (AP-1) (AID 2282931); details: HepG2 Attagene cis-factorial AP-1 reporter mRNA; actives raise or lower the signal
Outline: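 Fluorescence of labelled PCR fragments separated by capillary electrophoresis gives reporter mRNA levels. HepG2 with transfected cis-regulated reporter units, 24 h exposure; DMSO serves as baseline for bidirectional curve fits.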

[17] = ATG_AP_2_CIS: Attagene CIS-FACTORIAL HepG2 Assay for human Activator Protein 2 (AP-2) (AID 2282932); details: HepG2 AP-2 cis-reporter, Attagene transcription factor profiling; actives raise or lower the signal
Outline: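 Liver-derived HepG2 line, cis-reporter system measuring endogenous factors; 24 h dosing; reporter mRNA detected by fluorescent RT-PCR and capillary electrophoresis.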

[18] = ATG_BRE_CIS: Attagene CIS-FACTORIAL HepG2 Assay for human Bone Morphogenetic Protein (BMP) Response Element (BRE) (AID 2282933); details: HepG2 BMP response element reporter, Attagene transcription factor profiling; actives raise or lower the signal
Outline: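 Gain- or loss-of-signal was derived by bidirectional fitting against DMSO controls. The signal came from reporter mRNA, measured by RT-PCR and capillary electrophoresis, in HepG2 cells transiently carrying multiple reporter units and dosed for 24 h.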

[19] = target: Retinoic acid receptor alpha (Homo sapiens) (UniProt P10276); test: ATG_DR5_RAR_CIS: Attagene CIS-FACTORIAL HepG2 Assay for human Retinoic Acid Receptor Alpha (RARE), DR5 submotif (AID 2282934); details: HepG2 Attagene cis-factorial RARE DR5 reporter, mRNA; actives raise or lower the signal;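 as to AC50: reporter responds to endogenous RAR alpha beta and gamma in HepG2 not RARA alone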
Outline: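 HepG2 cells transiently transfected with multiplexed reporter units; DR5 cis-element drives reporter through endogenous transcription factors. After 24 h dosing, reporter mRNA quantified by RT-PCR, fluorescent labeling, HpaI digestion and capillary electrophoresis; bidirectional fitting versus DMSO.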

[20] = APR_HepG2_MitoMass_72hr: Apredica 72-hour HepG2 Assay for Mitochondrial Mass (AID 2282924); details: high-content imaging, actives raise or lower the signal;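 also: MitoTracker Red CMXRos stain intensity per cell imaged as mitochondrial mass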
Outline: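 Read-out: MitoTracker Red fluorescence intensity from automated imaging (20x, six fields per well) in human HepG2 liver cells. Dosing ran 72 hr, 0.39–200 uM, 0.5% DMSO; bidirectional curve fitting versus DMSO baseline.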

Chain of Retinoic acid receptor alpha (Homo sapiens) (P10276 whole entry, looked up): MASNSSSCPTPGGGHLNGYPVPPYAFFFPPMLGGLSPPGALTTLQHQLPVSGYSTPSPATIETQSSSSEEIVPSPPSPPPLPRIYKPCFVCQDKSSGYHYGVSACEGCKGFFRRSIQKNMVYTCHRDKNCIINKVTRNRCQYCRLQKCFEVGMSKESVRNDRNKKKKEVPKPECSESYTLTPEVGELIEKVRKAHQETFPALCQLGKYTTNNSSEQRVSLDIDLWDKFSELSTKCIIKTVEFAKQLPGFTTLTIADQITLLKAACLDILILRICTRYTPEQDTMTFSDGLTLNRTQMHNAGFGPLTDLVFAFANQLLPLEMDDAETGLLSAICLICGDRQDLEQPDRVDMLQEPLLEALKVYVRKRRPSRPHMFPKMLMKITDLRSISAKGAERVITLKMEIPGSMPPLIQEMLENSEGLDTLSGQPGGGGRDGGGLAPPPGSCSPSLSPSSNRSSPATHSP
Chain of Aryl hydrocarbon receptor (Homo sapiens) (P35869 whole entry, looked up): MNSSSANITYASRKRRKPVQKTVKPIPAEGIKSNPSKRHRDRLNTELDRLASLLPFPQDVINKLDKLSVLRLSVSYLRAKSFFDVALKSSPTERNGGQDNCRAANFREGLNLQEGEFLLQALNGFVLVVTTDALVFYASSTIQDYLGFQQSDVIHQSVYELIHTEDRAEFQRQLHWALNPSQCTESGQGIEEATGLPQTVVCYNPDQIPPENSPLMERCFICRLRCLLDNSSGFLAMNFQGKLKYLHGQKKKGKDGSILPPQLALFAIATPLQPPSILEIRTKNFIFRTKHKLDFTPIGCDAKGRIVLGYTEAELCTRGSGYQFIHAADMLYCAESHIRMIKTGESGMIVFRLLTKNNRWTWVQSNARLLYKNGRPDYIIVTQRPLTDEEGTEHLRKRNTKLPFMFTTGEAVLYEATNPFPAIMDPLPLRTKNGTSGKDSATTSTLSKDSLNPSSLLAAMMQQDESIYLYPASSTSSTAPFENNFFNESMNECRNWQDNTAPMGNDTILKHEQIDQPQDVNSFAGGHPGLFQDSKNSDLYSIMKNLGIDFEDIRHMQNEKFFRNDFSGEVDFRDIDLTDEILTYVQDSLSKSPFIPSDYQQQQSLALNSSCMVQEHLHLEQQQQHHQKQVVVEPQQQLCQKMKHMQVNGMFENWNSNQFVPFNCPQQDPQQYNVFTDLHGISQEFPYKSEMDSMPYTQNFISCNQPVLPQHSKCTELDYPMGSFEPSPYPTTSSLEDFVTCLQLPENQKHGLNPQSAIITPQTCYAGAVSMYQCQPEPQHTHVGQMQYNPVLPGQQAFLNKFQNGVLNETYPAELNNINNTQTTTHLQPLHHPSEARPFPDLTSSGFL
Chain of CCAAT/enhancer-binding protein beta (Homo sapiens) (P17676 whole entry, looked up): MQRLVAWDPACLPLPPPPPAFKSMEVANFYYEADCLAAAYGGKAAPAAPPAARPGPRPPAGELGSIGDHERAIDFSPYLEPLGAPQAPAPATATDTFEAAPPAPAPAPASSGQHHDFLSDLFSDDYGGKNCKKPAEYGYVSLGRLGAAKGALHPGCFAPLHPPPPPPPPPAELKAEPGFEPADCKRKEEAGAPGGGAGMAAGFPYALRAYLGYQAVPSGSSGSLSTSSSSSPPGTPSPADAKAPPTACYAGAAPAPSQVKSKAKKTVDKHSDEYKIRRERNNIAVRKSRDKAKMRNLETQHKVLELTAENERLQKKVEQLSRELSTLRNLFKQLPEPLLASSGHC

Question: Which AC50 [1] does the source give for `CN=C=S` here?
Answer: 49.2 µM (active)

Question: What about the outcome [2] of the same compound?
Answer: inactive

Question: And the outcome [3]?
Answer: inactive

Question: And the outcome [4]?
Answer: inactive

Question: What about the outcome [5] of the same compound?
Answer: inactive

Question: What about the outcome [6] of the same compound?
Answer: inactive

Question: What about the outcome [7] of the same compound?
Answer: inactive

Question: And the outcome [8]?
Answer: inactive

Question: And the outcome [9]?
Answer: inactive

Question: And the outcome [10]?
Answer: inactive

Question: And the AC50 [11]?
Answer: 13.7 µM (active)

Question: And the AC50 [12]?
Answer: 15.4 µM (active)

Question: And the outcome [13]?
Answer: inactive

Question: And the outcome [14]?
Answer: inactive

Question: What about the outcome [15] of the same compound?
Answer: inactive

Question: And the AC50 [16]?
Answer: 13.5 µM (active)

Question: What about the outcome [17] of the same compound?
Answer: inactive

Question: What about the AC50 [18] of the same compound?
Answer: 16.5 µM (active)

Question: What about the outcome [19] of the same compound?
Answer: inactive

Question: Which outcome [1] does the source give for `Cc1cnc(C2=NC(C)(C(C)C)C(=O)N2)c(C(=O)O)c1` (centres undefined) here?
Answer: inactive

Question: And the outcome [2]?
Answer: inactive

Question: And the outcome [3]?
Answer: inactive

Question: And the outcome [4]?
Answer: inactive

Question: And the outcome [5]?
Answer: inactive

Question: And the outcome [6]?
Answer: inactive

Question: What about the outcome [8] of the same compound?
Answer: inactive

Question: And the outcome [9]?
Answer: inactive

Question: What about the outcome [20] of the same compound?
Answer: inactive

Question: And the outcome [10]?
Answer: inactive

Question: What about the outcome [11] of the same compound?
Answer: inactive

Question: And the outcome [12]?
Answer: inactive

Question: And the outcome [13]?
Answer: inactive

Question: And the outcome [14]?
Answer: inactive

Question: And the outcome [15]?
Answer: inactive

Question: What about the outcome [16] of the same compound?
Answer: inactive

Question: And the outcome [17]?
Answer: inactive

Question: And the outcome [18]?
Answer: inactive

Question: And the AC50 [19]?
Answer: 35.4 µM (active)

Question: With `COCc1cnc(C2=NC(C)(C(C)C)C(=O)N2)c(C(=O)O)c1` (centres undefined) as the compound, how does the outcome [1] read?
Answer: inactive

Question: And the outcome [2]?
Answer: inactive

Question: What about the outcome [3] of the same compound?
Answer: inactive

Question: And the outcome [4]?
Answer: inactive

Question: And the outcome [5]?
Answer: inactive

Question: What about the outcome [6] of the same compound?
Answer: inactive

Question: And the outcome [8]?
Answer: inactive

Question: And the outcome [10]?
Answer: inactive

Question: And the outcome [11]?
Answer: inactive

Question: And the outcome [12]?
Answer: inactive

Question: And the outcome [13]?
Answer: inactive

Question: And the outcome [14]?
Answer: inactive

Question: And the outcome [15]?
Answer: inactive

Question: What about the outcome [16] of the same compound?
Answer: inactive

Question: What about the outcome [17] of the same compound?
Answer: inactive

Question: And the outcome [18]?
Answer: inactive

Question: What about the outcome [19] of the same compound?
Answer: inactive

Question: Which results are given for `COC(=O)c1c(C(F)F)nc(C(F)(F)F)c(C2=NCCS2)c1CC(C)C`?
Answer: AC50 [1]: 60.5 µM (active); outcome [2]: inactive; outcome [3]: inactive; outcome [4]: inactive; AC50 [5]: 72.7 µM (active); outcome [6]: inactive; outcome [8]: inactive; outcome [9]: inactive; outcome [20]: inactive; outcome [10]: inactive; AC50 [11]: 9.92 µM (active); AC50 [12]: 0.682 µM (active); outcome [13]: inactive; AC50 [14]: 26.2 µM (active); AC50 [15]: 50 µM (active); outcome [16]: inactive; outcome [17]: inactive; AC50 [18]: 50 µM (active); outcome [19]: inactive
